# Screening data (PubChem BioAssay)
# Many of the other results were omitted from the sample, so hits are more common in it than they were.
# Dicer processing: inhibitors of Dicer pre-microRNA processing, primary screen, biochemical, cat-ELCCA, chemiluminescence; Endoribonuclease Dicer (Homo sapiens), Q9UPY3; cat-ELCCA pre-miR-21 Dicer processing; stronger effect = higher value; z-score at 25 µM; 47,000 compounds, 6% hits; in the data active = z-score above about 3, passing the limit was not always enough;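 also: plate controls were vehicle for no effect and no enzyme for full effect; higher signal means more uncleaved substrate so more Dicer inhibition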
# Starred values were filed as active, the others as inactive.
SMILES,Dicer processing
O=C1CC(c2ccc(Cl)cc2)Sc2nc(-c3ccccc3)nn21 (centres undefined),4.12*
Cc1ccc(-c2csc(N=C(N)N)n2)c(C)c1,0.5
O=C1/C(=C/c2ccco2)CC/C1=C\c1ccco1,31.3*
O=C1Nc2ccc(I)cc2/C1=C/c1cc(Br)c(O)c(Br)c1,4.48*
COc1cc(C(F)(F)F)nc2ccc(C)c(N)c12,2.51
FC(F)(F)c1cnc(NCc2cccnc2)c(Cl)c1,0.67
O=C1c2oc3ccc(F)cc3c(=O)c2C(c2ccccc2F)N1CCCN1CCOCC1 (centres undefined),0.8
Cc1ccc2c(c1)OC(c1ccc(N(C)C)cc1)N2 (centres undefined),-0.36
c1ccc2c(c1)nc1n2CN(CCCN2CCOCC2)CN1,1.17
COc1ccc(C2Oc3ccccc3C3CC(c4ccc(C)o4)=NN32)cc1OC (centres undefined),-1.98
O=C(O)CCSc1n[nH]c(=O)[nH]c1=O,4.84*
O=C(OC(CN1CCCCC1)CN1CCCCC1)c1ccccc1,-1.26
COc1ccc(-c2c[nH]n3c(=O)cc(C)nc23)cc1OC,0.6
Cc1cccc(C)c1OCCCc1c(C)n[nH]c1C,-0.53
O=C(Nc1c(Br)cc(Br)cc1C(=O)Nc1ccc(F)cc1)c1ccc([N+](=O)[O-])cc1,0.06
CCOC(=O)N1CCc2c(sc(NC(=O)CSc3nnc(-c4cccs4)n3CC)c2C#N)C1,1.06
Cc1ccccc1CN1CCC(N2CCN(CCO)CC2)CC1,1.45
O=S(=O)(NCCN1CCOCC1)c1ccc(F)cc1,1.03
C#CCN1C(=O)C(=O)c2cc(Br)ccc21,4.34*
CCC(C)Nc1ncnc2sccc12 (centres undefined),-0.16
C=CCOC(=O)C1=C(C)NC2=C(C(=O)CC(C)(C)C2)C1c1ccccc1OC (centres undefined),0.3
COC(=O)c1cc(-c2ccc(S(=O)(=O)N3CCN(Cc4ccccc4)CC3)cc2)c(C(F)(F)F)s1,-1.66
c1cncc(-c2nc3ccccc3s2)c1,5.61*
O=C(Nc1ccc(O)cc1)c1c(O)c2ccccc2[nH]c1=O,-1.19
CC(c1ccccc1)c1nnc(N)s1 (centres undefined),0.97
SMILES,Dicer processing
O=C1CC(c2ccc(Cl)cc2)CC2=C1C(c1ccc3c(c1)OCO3)Nc1ccccc1N2 (centres undefined),-2.82
CCOc1cccc(=O)c2c(C)[nH]c(C)c12,1.84
COc1ccc(OC)c(C(=O)c2oc3ccc(OC)cc3c2N)c1,-0.97
Nc1nonc1C(=O)NCCNCc1ccncc1,-1.69
Cc1nnc(NC(=O)CCC(=O)O)s1,0.99
CC1(C)CC(=O)C(N=Nc2ccccc2C(F)(F)F)=C(O)C1,0.12
CC(C)(C)OC(=O)N1CCC(O)CC1,-1.13
CCC1CC(C)(c2csc(Nc3ccc(C)cc3)n2)OC1=O (centres undefined),0.11
COC(=O)CCc1nc2ccccc2nc1OC,3.49*
CC(C)c1ccc(CNc2nc3ccccc3n2CCN2CCOCC2)cc1,4.8*
CCCCOc1ccccc1C1C(C(=O)OC(C)C)=C(C)NC2=C1C(=O)CCC2 (centres undefined),-0.53
Cc1ccc(C)n1-c1ccc(Cl)c(C(=O)O)c1,8.24*
N#Cc1sccc1CS(=O)c1ccc(Cl)cc1 (centres undefined),-0.38
CC(C)(CCC(C)(C)N1C(=O)c2cccc3cccc(c23)C1=O)N1C(=O)c2cccc3cccc(c23)C1=O,2.25
CCCCn1c2ccccc2c2nc3cc(OC)c(OC)cc3nc21,1.03
CCCC(=O)c1c[nH]c2ccccc12,-0.25
O=C(NCC1NCCc2ccccc21)C1CCCCC1 (centres undefined),1.51
CCOc1ccc(/C(O)=C2\C(=O)C(=O)N(c3nccs3)C2c2ccc(OC)c(OC)c2)cc1 (centres undefined),3.6*
N#Cc1c(NC(=O)c2ccco2)sc2c1CCCCC2,2.56
S=C(Nc1ccc(N2CCOCC2)nc1)Nc1cc(Cl)ccc1Cl,0.43
CCOC(=O)c1cnc(Nc2ccc(OC)c(Cl)c2)nc1C(F)(F)F,-0.32
O=S(=O)(Nc1ccc2c(c1)OCCO2)c1cc(S(=O)(=O)c2ccccc2)cs1,2.38
CCCC1=C(C(=O)OCC)C(c2ccc(O)cc2)n2c(nc3ccccc32)N1 (centres undefined),3.62*
O=C(c1ccccc1)n1ccc(-c2cccs2)n1,-3.12
COc1ccc(-n2c(C)c([N+](=O)[O-])c3ccc(O)c(CN4CCCCC4)c32)cc1,3.51*
SMILES,Dicer processing
COC(=O)CSCC(=O)Nc1scc(C)c1C(N)=O,-1.26
Cc1ccc(C)c(NC(=O)/C=C/C(=O)O)c1,2.84
NNC(=S)Nc1cc(C(F)(F)F)ccc1Cl,1.88
CCOC(=O)c1cc(C#N)c(Sc2n[nH]c(=O)n2C(C)C)nc1C(F)(F)F,-0.78
O=C(Nc1sc2c(c1C(=O)O)CCCCC2)c1ccco1,2.7
COc1cc2nc(-c3ccccc3)oc(=O)c2cc1OC,-0.18
COC(=O)c1ccc(COC(=O)CCc2nc3ccccc3[nH]c2=O)cc1,2.72
Cc1ccc(S(=O)(=O)N/N=C/c2ccccc2Cl)cc1,-0.53
Cc1onc(-c2c(Cl)cccc2Cl)c1NC(=O)N/N=C/c1c(Cl)cccc1Cl,0.08
N/C(=N\OC(=O)Nc1csc(-c2cccc(Cl)c2Cl)n1)c1ccc(Cl)cc1,-0.27
c1cnc(Nc2nc(-c3cccnc3)cs2)nc1,-0.16
C=CCN1C(=O)C2(/C(=C(/O)c3ccc4c(c3)CC(C)O4)C(=O)C(=O)N2CCN(C)C)c2ccccc21 (centres undefined),2.03
CCCSc1ccc2c3c(cccc13)C(=O)N(c1ccccc1)C2=O,-1.07
c1ccc(Cn2nnc3c(N4CCN(c5ccccc5)CC4)ncnc32)cc1,2.2
CN(C)/C=C1\C(=O)c2ccccc2N(Cc2c(F)cccc2Cl)S1(=O)=O,0.08
Brc1ccc(-c2noc(CSc3nc4ccccc4[nH]3)n2)cc1,0.45
Fc1cccc(CSc2ncc3ccccn23)c1,2.04
CCOC(=O)/C(C#N)=C/c1ccc(C(F)(F)F)cc1,0.51
COc1ccc(C(=O)Oc2ccc3c(c2)C(C)=CC(C)(C)N3)cc1OC,-0.52
O=C1c2cccc3c(N4CCCC4)ccc(c23)C(=O)N1c1ccccc1,1.97
NC(=S)Nc1ccccc1C(F)(F)F,-0.1
Cc1ccc(N2CCn3c2nc2c3c(=O)n(CC(=O)O)c(=O)n2C)cc1,0.75
Oc1ccccc1/C=N/NC(=S)Nc1cccc(Cl)c1,12.6*
COC(=O)C(C)Oc1ccc2c(=O)c(Oc3ccccc3Cl)coc2c1 (centres undefined),-0.38
C=CCSc1nnc(-c2ccc(C)cc2)o1,0.23
SMILES,Dicer processing
CC(=O)Nc1scc(C)c1-c1nc2ccccc2s1,-0.01
Cc1ccc(-c2nc3ccccc3[nH]2)cc1,0.21
Oc1ccc(Cl)cc1-c1ccnc2cc(-c3ccccc3)nn12,9.29*
C=CCN1Cc2ccc(C(=O)O)cc2C1,3.2*
Cc1nn(C)c2[nH]c3c(c(=O)c12)CSC3,-0.11
COc1ccc2sc(Nc3nc(C)n(-c4ccccc4)c(=O)n3)nc2c1,1.41
